This is a sample that favours compounds with a hit; in the whole collection about 12% have one here.
Shiga inhibitor: blocks Shiga toxin action in Vero cells | Vero cells, Shiga toxin protein synthesis inhibition reporter | inhibition, % at 38.7 µM | 290,000 tested, 9.2% active | AID 2315; in the data active = inhibition mostly above about 28%, no sharp cut-off; inactive = mostly below about 43%
Sm TGR block: blocks Schistosoma mansoni thioredoxin glutathione reductase. Q962Y6. purified TGR, DTNB reduction, TNB absorbance 405 nm. Potency, µM (titrated, usually from 114 µM), most hits filed as inhibitors. 360,000 tested, 3% active. AID 485364; active = well fitted inhibition curve with a large enough effect; inconclusive = small, poorly fitted or top-dose-only effect; inactive = no such curve, though single readings can be large or run the other way; also: nearly all actives have a fitted effect of over 60% in size
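TGR 20 nM + NADPH 100 uM (dispensed conc.), cpd preinc 15 min RT; start with NADPH (500 uM addition) then DTNB (15 mM addition). Kinetic TNB absorbance, 405 nm filter. Four-parameter Hill fit across titration.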
Cycloheximide cs: counter-screen hit for Shiga toxin inhibitors, cycloheximide | max response, % | cell reporter, cycloheximide protein synthesis inhibition counterscreen | 300,000 tested, 12% active; in the data active = max response mostly above about 13%, no sharp cut-off; inactive = mostly below about 14%; also: read at 38.3 µM for the half of the compounds with a filed dose
FMDV antiviral: antivirals against foot and mouth disease virus. FMDV antiviral cell-based qHTS. Potency, µM (highest dose often 57.9 µM), actives largely listed as inhibitors. 410,000 tested, 1.2% active. AID 1159524; calls by dose curve; tested in HEK293T cells; also: read-out not given here; nearly all actives have a fitted effect of over 45% in size
Hits are given with their value; i = inactive; ? = inconclusive; nt = not tested or not shown; [ ] = remark or other dose.

SMILES	Shiga inhibitor	Sm TGR block	Cycloheximide cs	FMDV antiviral
CCOC(=O)c1cccc(NC(=O)c2ccc(NC(=O)c3ccco3)cc2)c1	i	i	i	?
COc1ccc(Cc2nc3ccc(C(=O)N4CCCCC4CCO)cc3o2)cc1 (stereo not given)	i	i	i	i
C#CCOCCOCCOCCNc1nc(N2CCN(C(=O)C([C@@H](C)CC)n3cc(C(N)Cc4ccc(O)cc4)nn3)CC2)nc(N2CCN(C(=O)[C@H](CCC(=O)O)n3cc(C(N)CO)nn3)CC2)n1 (stereo not given in full)	i	39.8µM	i	i
CC(=NNC(=S)Nc1cccc(Cl)c1)c1ccccn1	nt	nt	nt	i
CC(=O)c1c(C)[nH]c(C(=O)CSc2nnc(-c3cccs3)n2Cc2ccccc2)c1C	i	i	i	i
COc1cc(NC(=O)c2cc3nc(C)cc(C)n3n2)c(OC)cc1Cl	62.4	i	52.8	i
O=C(CSc1ncccn1)NCc1ccccc1	i	i	18	i
Cc1c(C(=O)N/N=C/c2ccc(-c3ccccc3[N+](=O)[O-])o2)sc(N)c1C#N	i	i	18	i
Cc1cccc2nc(Cn3c(=O)n(-c4ccc(Cl)cc4)c(=O)c4c5c(sc43)CCC5)cc(=O)n12	nt	i	nt	i
Cc1nn(S(=O)(=O)c2ccc(C(C)C)cc2)c(C)c1S(=O)(=O)N1CCCCCC1	nt	i	nt	i
O=c1c2cc3c(nc2ncn1Cc1ccccc1F)CCCC3	nt	i	nt	i
COc1ccc2nc(/C=N/NC(=O)CCNC(=O)OC(C)(C)C)ccc2c1	62	i	35	i
C=C(C)C(=O)NNc1ccccc1	i	1.58µM	i	i
O=C(/C=C/c1cccs1)NC1CCCC1	48	i	i	i
CCCCC(=O)OCC(=O)c1[nH]c(C)c(C(C)=O)c1C	66	i	39	i
COC(=O)c1ccc2c(c1)C(C)(C)C(/C=C/c1ccc(OC)c(OC)c1OC)=[N+]2C	i	i	i	16µM
Cc1cc(C)c2oc(C(=O)Nc3c(C(=O)c4ccccc4)oc4ccccc34)cc(=O)c2c1	nt	i	nt	i
Nc1c(C(=O)c2ccccc2)oc2ccc([N+](=O)[O-])cc12	41	i	26	i
Cc1cccc(Oc2coc3cc(OCC(=O)NC4CCCCC4)ccc3c2=O)c1	nt	i	nt	?
Cc1[nH]c2ccccc2c1C(=O)CSc1cccc[n+]1[O-]	i	i	i	i
CN1CCN(c2ncc3nc(-c4ccc(Cl)cc4)c(=O)n(C)c3n2)CC1	nt	nt	nt	i
COc1ccc(NC(=O)Nc2nccs2)cc1	85.3	i	32.2	i
CN(Cc1ccco1)c1ncnc2ccc(-c3ccoc3)cc12	nt	20µM	nt	i
O=C(c1csc(Nc2ccccc2Cl)n1)N1CCCC1	108	i	53	i
CS(=O)(=O)Nc1cccc(-c2cc(F)c(S(=O)(=O)N3CCN(S(=O)(=O)c4ccc5c(c4)OCCO5)CC3)cc2F)c1	i	nt	i	nt
SMILES	Shiga inhibitor	Sm TGR block	Cycloheximide cs	FMDV antiviral
COc1cccc(C2C(C(=O)c3sc(C)nc3C)=C(O)C(=O)N2CCN2CCOCC2)c1 (stereo not given)	i	i	i	i
CCOC(=O)Cc1nnc(NC(=O)C2CCCCC2)s1	i	nt	i	i
O=C1CC(c2cccc(Cl)c2Cl)c2cc3c(cc2N1)OCCO3 (stereo not given)	nt	i	nt	?
O=C(c1ccco1)N1CCC(c2ccccc2)C1 (stereo not given)	79	?	24	nt
CCOC(=O)c1ccccc1NS(=O)(=O)c1ccc(N2CCCCS2(=O)=O)cc1	nt	i	nt	i
COc1ccc(CNC(=O)Cn2cccc2C(=O)c2ccccc2C)cc1	60	i	71	i
CCOC(=O)CNC(=O)CSc1nnc(-c2ccccc2)n1Cc1ccco1	i	20µM	i	i
COc1ccc(C(CC(=O)NCc2ccc(Cl)cc2)N2Cc3ccccc3C2=O)cc1OC (stereo not given)	nt	i	nt	i
COc1ccc(Cc2nc(-c3ccccc3)no2)cc1	42	i	36	i
COc1cccc(N2CCN(C3CC(=O)N(c4ccc(F)c(Cl)c4)C3=O)CC2)c1 (stereo not given)	i	50.1µM	i	i
COc1ccc(C(=O)N2CCC[C@@]3(CCN(C)C3)C2)cc1	nt	nt	nt	i
CCOC(=O)c1ccc(Nc2c(-c3ccc(N(C)C)cc3)nc3nc[nH]n23)cc1	nt	i	nt	i
CCC1CCCCN1C(=O)CSc1nnc(-c2c[nH]c3ccccc23)o1 (stereo not given)	i	i[11.4 µM]	16	i
Cc1ccc(NC(=O)CN2C(=O)N/C(=C/c3ccco3)C2=O)cc1	i	50µM	i	i
Cc1ccc(N2CC(NC(=O)C(=O)c3c[nH]c4ccccc34)CC2=O)cc1 (stereo not given)	nt	i	nt	i
Nc1ccc(C(=O)N/N=C2\CCCc3c2[nH]c2ccccc32)cc1	i	i	24.9	i
Cc1ccccc1C1=NC(c2ccc(F)cc2F)ON1 (stereo not given)	i	?	30	i
COc1cccc(-c2nnc(SCC(=O)N3CCCc4ccccc43)o2)c1	19.4	i	i	i
COc1ccc(C(=O)CSc2ncnc3nc[nH]c23)cc1	i	i	i	i
O=C(COc1ccccc1)Nc1ccc(NC(=O)c2ccco2)cc1	i	i	i	i
O=C(Nc1ccc(F)cc1Cl)n1ncc2cc(Cl)ccc21	nt	i	nt	i
Cc1ccc(CSc2nnc([C@@H](N)C(C)C)o2)cc1	nt	i	nt	i
COc1ccc(NC(=O)NCCCCc2ccccc2)cc1	i	i	22.4	i
COc1cccc(C(=O)NN2C(=O)C3C4C=CC(O4)C3C2=O)c1 (stereo not given)	i	20µM	i	i
CN1CCN(c2nc3c(S(=O)(=O)c4ccc(Br)cc4)nnn3c3ccsc23)CC1	nt	i	nt	i
SMILES	Shiga inhibitor	Sm TGR block	Cycloheximide cs	FMDV antiviral
COc1ccc(CNC(=O)c2sc(=O)n(Cc3ccc(-c4ccccc4)cc3)c2C)cc1OC	nt	nt	nt	15.8µM
CCN1CCC(=NNC(=O)c2ccco2)CC1	53	i	56	i
Oc1cc2c(cc1CN1CCN(c3ncccn3)CC1)OCO2	i	1µM	i	i
CCN(c1ccccc1)c1nnc(NC(=O)Nc2cccc(Cl)c2C)s1	nt	i	nt	i
CC(C)(C)c1ccc(NNC(=O)C2CCC2)cc1	i	45µM	i	i
COc1ccccc1-c1noc(-c2ccc(N(C)Cc3ccccc3)c([N+](=O)[O-])c2)n1	nt	i	nt	i
Cc1ccc(-n2c(C)cc(C(=O)CN3CCOCC3)c2C)cc1	85	i	46	i
Cc1ccc2nc(CSc3nc(C)ccc3C#N)[nH]c2c1	i	i	17.0	8.91µM
COc1cccc(CNC(=O)CCC2CCCN(C(=O)c3ccccc3N(C)C)C2)c1 (stereo not given)	i	79.4µM	i	i
O=C(Nc1nccs1)c1cn2ccccc2n1	i	i	i	i
COc1cc(Cc2nc3ccccc3n2C(C)c2nc3ccccc3[nH]2)cc(OC)c1 (stereo not given)	nt	nt	nt	i
Nc1nnnn1/N=C/c1ccc(N2CCCCC2)c([N+](=O)[O-])c1	63	i	38	i
Cc1noc(NS(=O)(=O)c2ccc(N/C=C\C(=O)c3cccs3)cc2)c1C	94	nt	43	i
O=C(O)C1CCN(C(=O)c2ccco2)CC1	i	i	i	i
Cc1ccc(S(=O)(=O)Nc2nc3ccccc3s2)cc1	i	i	i	i
CCCOC(=O)c1ccc(NC(=O)c2cc(Cl)ccc2OC)cc1	i	i	i	i
CCOc1ccccc1NC(=O)Cn1c(=O)n(Cc2ccccc2)c(=O)c2c(C)c(C)sc21	nt	i	nt	i
Cc1cc(C)c(NC(=O)COc2cccnc2[N+](=O)[O-])c(C)c1	nt	i	nt	i
COc1ccc(CNC(=O)CCc2c(C)c3cc4c(C)coc4cc3oc2=O)cc1	nt	i	nt	i
Cc1cc(C(=O)OCC(=O)Nc2cc(S(=O)(=O)N(C)C)ccc2C)c2ccccc2n1	i	i	i	16µM
CCOC(=O)N1CCc2c(sc(NCc3sccc3C)c2C(=O)Nc2ccccc2OCC)C1	nt	i	nt	i

Bioassay records (PubChem BioAssay)
